Source: PubChem (National Center for Advancing Translational Sciences (NCATS))
Sampled rows, rich in hits. Any-hit rate of the full collection: about 0.86%.
AmpC inh detg: qHTS Inhibitors of AmpC Beta-Lactamase (assay with detergent); AmpC hydrolysis of nitrocefin, absorbance 480 nm, 0.01% Triton; Potency, µM (highest dose often 114 µM), for inactives: at the highest dose activity change, negative = inhibition, usual class: inhibitors; 370,000 compounds, 0.041% hits;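 further: potency means the concentration at half of the fitted maximal effect; 0% = no-compound wells and -100% = no-enzyme wells; nearly all actives have a fitted effect of over 25% in size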
Target sequence (P00811 whole entry, looked up): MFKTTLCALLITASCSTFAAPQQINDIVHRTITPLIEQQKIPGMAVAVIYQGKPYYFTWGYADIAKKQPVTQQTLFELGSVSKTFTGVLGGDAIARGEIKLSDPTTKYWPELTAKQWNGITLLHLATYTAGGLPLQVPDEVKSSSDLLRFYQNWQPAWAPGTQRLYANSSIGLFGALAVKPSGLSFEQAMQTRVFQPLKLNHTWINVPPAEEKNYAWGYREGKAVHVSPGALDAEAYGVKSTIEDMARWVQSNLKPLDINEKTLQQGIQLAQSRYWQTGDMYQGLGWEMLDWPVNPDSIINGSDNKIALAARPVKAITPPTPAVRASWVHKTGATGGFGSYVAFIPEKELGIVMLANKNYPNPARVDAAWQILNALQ
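20 mM phosphate pH 7.0 + 0.01% (detergent screen) or 0.0001% Triton X-100; 5.3 nM AmpC reagent; cpd preinc 15 min RT; nitrocefin (800 uM stock) to start; A480 q20 s × 4 min; Activity was normalised to no-enzyme and no-compound control wells.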
AMA1 RON2 block: qHTS for Inhibitors of AMA1-RON; Towards Development of Antimalarial Drug Lead: Primary Screen; Plasmodium falciparum AMA1 (3D7) - RON2 peptide interaction; AlphaScreen AMA1-biotinylated RON2 peptide binding; Potency, µM (titrated, usually from 58.2 µM), inactives show at the highest dose activity change, negative = inhibition, usual class: inhibitors; 360,000 compounds, 0.2% hits;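 further: potency means the concentration at half of the fitted maximal effect; 0% = vehicle wells and -100% = peptide control; nearly all actives have a fitted effect of over 45% in size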
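AMA1 (3D7) with his tag at 25 nM final met compounds first, then biotinylated RON2 peptide at 25 nM; detection used donor plus acceptor beads, 10 µg/mL apiece, read by AlphaScreen after 30 min at room temperature.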
AmpC inh no detg: qHTS Inhibitors of AmpC Beta-Lactamase (assay without detergent); AmpC nitrocefin hydrolysis, absorbance 480 nm, 0.0001% Triton; P00811; Potency, µM (doses to about 57.1 µM), without a hit: at the top dose activity change, negative = inhibition, usual class: inhibitors; AID 485341, 2010; 330,000 compounds, 0.52% hits;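 further: potency means the concentration at half of the fitted maximal effect; plate controls were no compound for no effect and no enzyme for full effect; nearly all actives have a fitted effect of over 20% in size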
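20 mM phosphate pH 7.0 + 0.01% (detergent screen) or 0.0001% Triton X-100; 5.3 nM AmpC reagent; cpd preinc 15 min RT; nitrocefin (800 uM stock) to start; A480 q20 s × 4 min; Activity was normalised to no-enzyme and no-compound control wells.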
NS1 function inh: qHTS Assay for Inhibitors of Influenza NS1 Protein Function. Potency, µM (titrated, usually from 46.1 µM), inactives show at the highest dose activity, positive = more growth. 270,000 compounds, 0.4% hits; calls by dose curve; further: potency means the concentration at half of the fitted maximal effect; actives are rising curves; nearly all actives have a fitted effect of over 50% in size
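Recovery from NS1-induced slow growth read by OD600 in budding yeast switched to galactose assay medium (pH 6.0, -URA) at 1:100 dilution. Compound 23 nl per well; the matching strain lacking NS1 serves as control.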
Flu NS1 inh: Assay for Inhibitors of Influenza NS1 Protein Function: Hit Validation. shares compounds with NS1 function inh. AID 492980, 2010. influenza NS1 function cell assay, 15-point titration. 1,400 tested, under 10 active. activity change, negative = inhibition, % at 32.9 µM; calls by dose curve; further: 0% is about no effect
* hit, by the source's call; u = inconclusive; x = no result shown; [ ] = another dose, or the depositor's remark. Unless noted, the call rests on the fitted dose curve; in most records, active means well fitted curve in the direction sought with a large enough effect; inconclusive means small, poorly fitted or top-dose-only effect, or another doubt; inactive means no such curve, though single readings can be large; an effect the other way counts as inactive or inconclusive.

SMILES | AmpC inh detg | AMA1 RON2 block | AmpC inh no detg | NS1 function inh | Flu NS1 inh
COc1cc(C2C(C#N)=C(N)Oc3cc(C)n(Cc4ccccn4)c(=O)c32)cc2c1OCO2 (stereo not given) | -15% | x | -8% | 6% | x
CCc1ccc(S(=O)(=O)N2CCN(c3ccc(Cl)c(Cl)c3)CC2)cc1 | -7% | x | x | x | x
Cc1ccc(-c2csc(N)n2)s1 | u | 4% | -21% | u | -33
Cc1c(Nc2nc3ccccc3nc2NS(=O)(=O)c2cccc(Cl)c2)c(=O)n(-c2ccccc2)n1C | -1% | 44% | -10% | 8.9µM* | 13
N#C/C(=C/c1cccc(O)c1)C(=O)NCc1ccc(Cl)cc1 | -2% | 3% | 20µM* | -57% | x
O=C(Cc1cc(=O)[nH][nH]1)N/N=C/c1c(Cl)cccc1Cl | u | 2%[11.6 µM] | -34% | 10µM* | u
Cc1ccc(-c2nc3ccccc3s2)cc1NC(=S)NC(=O)/C=C/c1ccco1 | 5% | -5% | -30% | 6% | x
O=C(c1cc(-c2ccncc2)nc2ccccc12)N1CCN(c2ccc(N3CCOCC3)nn2)CC1 | 2% | 5% | 106% | u | -33
Cc1nnc(SCC(=O)Nc2ccc(N(C)C)cc2)[nH]c1=O | -5% | x | x | x | x
CC1CC(C)CN(S(=O)(=O)N2CCC(C(=O)NCCc3ccccc3)CC2)C1 (stereo not given) | u | -5% | -2% | u | -6
CCCOc1ccc(C(=O)N2CCN(c3ccc(N)cc3Cl)CC2)cc1 | 0% | -18% | 30% | 11µM* | -23
Cc1ccc(S(=O)(=O)N2CCN(C(=O)CC(C)n3cncn3)CC2)cc1 (stereo not given) | 4% | 6% | -3% | 27% | x
O=C(CSc1cn(CC(=O)N2CCOCC2)c2ccccc12)N1CCOCC1 | 7% | -2% | 2% | u | 6
CC(C)(C)OC(=O)N1C(=O)[C@](OC(=O)c2ccccc2)(c2ccc(F)cc2)c2ccccc21 | x | -15% | x | x | x
C[C@H]1CN([C@@H](C)CO)C(=O)c2cc(Br)cnc2O[C@H]1CN(C)C(=O)C1CCC1 | x | -10% | x | x | x
CCn1c(SCC(=O)NCc2ccccc2)nc2c(c1=O)SC(C)C2 (stereo not given) | -2% | -7% | 1.6µM* | -47% | x
CCS(=O)(=O)Nc1cccc(C2=NN(S(=O)(=O)c3ccc(C)cc3)C(c3cccs3)C2)c1 (stereo not given) | u | -26% | -31% | 13µM* | 13
CC(/C=C/c1ccc(N(C)C)cc1)=N/N=C1/NC(=O)CC(C(=O)Nc2ccc(Cl)cc2)S1 (stereo not given) | -9% | 13% | -31% | 10µM* | -14
Cn1c(SCC(=O)Nc2cccc3ccccc23)nc(O)cc1=O | u | 3% | u | 3.5µM* | 24
CCOc1ccc(S(=O)(=O)c2c(C(=O)c3ccc(C)cc3)cnc3cc4c(cc23)OCCO4)cc1 | -7% | -2% | -6% | 14µM* | -14
O=C(c1cc2ccccc2o1)N1CCN(S(=O)(=O)c2ccccc2)CC1 | -3% | -7% | -5% | x | x
O=C(NNc1nc(-c2ccc(Cl)cc2)cs1)c1ccco1 | 1% | 54% | -41% | 3.2µM* | -6
CSc1ccc(C(O)c2ncc(-c3ccccc3Cl)[nH]2)cc1 (stereo not given) | x | -23% | x | x | x
CC(NC(=O)c1ccc(OC2CCN(S(=O)(=O)N(C)C)CC2)cc1)C1CC1 (stereo not given) | 4% | -3% | 16% | -1% | x
O=C(Nc1cccc(C(F)(F)F)c1)c1cncs1 | 1% | 1% | 0% | 0% | x
CCc1nc(CN2CCN(c3cc(C(F)(F)F)ccn3)CC2)c(C)[nH]1 | -9% | -9% | 0% | 1% | x
CC1=C(C(=O)N2CCCC(N3CCN(c4ccccc4C)CC3)C2)OCCO1 (stereo not given) | -9% | -10% | 92% | 2.5µM* | 1
